Test results as given in paper PMC7862700, “An all-to-all approach to the identification of sequence-specific readers for epigenetic DNA modifications on cytosine”.

Experiments:
Experiment in all cases: DAPPL (digital affinity profiling via proximity ligation, sequencing); 10 mM Tris-HCl pH 7.5, 50 mM NaCl, 1 mM DTT, 4% glycerol, room temperature, 30 min; GST-TFs on glutathione beads, 16-mer random dsDNA library, 0.1% formaldehyde crosslink after washing; high values mean tight binding
Conditions in all cases: protein: recombinant; tags: N-terminal GST; dsDNA, one strand shown
ERF = biological target: T1, ERF (Homo sapiens, UniProt P50548 1-548)
T1 sequence: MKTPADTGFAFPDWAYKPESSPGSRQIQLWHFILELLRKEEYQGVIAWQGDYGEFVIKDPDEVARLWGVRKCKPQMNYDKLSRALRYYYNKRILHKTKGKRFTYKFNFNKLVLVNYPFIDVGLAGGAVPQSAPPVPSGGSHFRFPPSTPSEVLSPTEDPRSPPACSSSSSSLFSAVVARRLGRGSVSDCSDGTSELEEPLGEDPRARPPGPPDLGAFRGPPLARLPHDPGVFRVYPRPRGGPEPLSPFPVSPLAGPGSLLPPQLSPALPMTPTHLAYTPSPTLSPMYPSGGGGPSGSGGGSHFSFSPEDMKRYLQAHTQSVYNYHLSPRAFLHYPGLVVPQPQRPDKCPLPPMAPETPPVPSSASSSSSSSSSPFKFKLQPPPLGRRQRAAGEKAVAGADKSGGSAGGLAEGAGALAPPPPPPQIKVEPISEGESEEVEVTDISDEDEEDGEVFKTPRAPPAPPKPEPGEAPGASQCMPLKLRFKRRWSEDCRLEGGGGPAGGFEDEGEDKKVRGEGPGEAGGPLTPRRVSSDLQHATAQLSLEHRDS
Procedure, shortened: (§1)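 After expression in yeast as GST fusions, human transcription factors were bound to glutathione beads, DNA-barcoded and mixed with a tag-only sample. The pools were incubated with 200 nmole of a 16-mer random double-stranded DNA library in Tris/NaCl/DTT/glycerol buffer (30 min, room temperature), washed and crosslinked with 0.1% formaldehyde. Proximity ligation with BsaI/T4 ligase ran for 1 h at 37 °C, before PCR amplification and sequencing on an Illumina NextSeq500. Binding signal is a hexamer's read frequency for a factor divided by its frequency for the tag-only sample.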

ETV3L = biological target: T2, ETV3L (Homo sapiens, UniProt Q6ZN32 1-361)
T2 sequence: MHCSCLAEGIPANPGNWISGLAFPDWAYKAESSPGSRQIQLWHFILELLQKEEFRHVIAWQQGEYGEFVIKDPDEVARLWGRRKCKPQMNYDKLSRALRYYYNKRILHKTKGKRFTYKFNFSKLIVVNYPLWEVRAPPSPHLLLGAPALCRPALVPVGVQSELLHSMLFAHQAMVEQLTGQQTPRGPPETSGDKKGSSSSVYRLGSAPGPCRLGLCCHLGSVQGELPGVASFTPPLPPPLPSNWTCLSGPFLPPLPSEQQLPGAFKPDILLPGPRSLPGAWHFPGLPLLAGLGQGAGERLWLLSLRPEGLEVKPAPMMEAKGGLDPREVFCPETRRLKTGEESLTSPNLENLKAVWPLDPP
Procedure, shortened: as §1

ETS2 = biological target: T3, ETS2 (Homo sapiens, UniProt P15036 1-469)
T3 sequence: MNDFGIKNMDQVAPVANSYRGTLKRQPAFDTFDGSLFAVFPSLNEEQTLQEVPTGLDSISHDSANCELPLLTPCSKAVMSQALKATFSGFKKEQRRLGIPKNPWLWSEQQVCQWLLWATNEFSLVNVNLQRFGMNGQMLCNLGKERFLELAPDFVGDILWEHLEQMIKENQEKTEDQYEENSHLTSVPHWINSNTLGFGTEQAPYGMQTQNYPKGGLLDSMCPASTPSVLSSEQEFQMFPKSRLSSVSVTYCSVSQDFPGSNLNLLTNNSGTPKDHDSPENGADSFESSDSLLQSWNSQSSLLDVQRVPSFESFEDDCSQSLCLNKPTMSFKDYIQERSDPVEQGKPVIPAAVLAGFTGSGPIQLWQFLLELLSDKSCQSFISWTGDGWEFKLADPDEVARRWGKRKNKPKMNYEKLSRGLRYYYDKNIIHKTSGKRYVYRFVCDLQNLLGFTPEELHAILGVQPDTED
Procedure, shortened: as §1

SPDEF = biological target: T4, SPDEF (Homo sapiens, UniProt O95238 1-335)
T4 sequence: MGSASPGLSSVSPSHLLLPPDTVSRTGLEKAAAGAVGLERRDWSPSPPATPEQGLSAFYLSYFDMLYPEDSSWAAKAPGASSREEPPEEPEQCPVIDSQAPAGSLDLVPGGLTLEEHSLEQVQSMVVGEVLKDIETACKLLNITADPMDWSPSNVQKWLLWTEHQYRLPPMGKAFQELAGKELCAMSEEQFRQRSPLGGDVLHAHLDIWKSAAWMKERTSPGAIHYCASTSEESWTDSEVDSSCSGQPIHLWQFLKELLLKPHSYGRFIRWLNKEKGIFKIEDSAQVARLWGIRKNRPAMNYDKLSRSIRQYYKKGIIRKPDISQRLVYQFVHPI
Procedure, shortened: as §1

ETV7 = biological target: T5, ETV7 (Homo sapiens, UniProt Q9Y603 1-341)
T5 sequence: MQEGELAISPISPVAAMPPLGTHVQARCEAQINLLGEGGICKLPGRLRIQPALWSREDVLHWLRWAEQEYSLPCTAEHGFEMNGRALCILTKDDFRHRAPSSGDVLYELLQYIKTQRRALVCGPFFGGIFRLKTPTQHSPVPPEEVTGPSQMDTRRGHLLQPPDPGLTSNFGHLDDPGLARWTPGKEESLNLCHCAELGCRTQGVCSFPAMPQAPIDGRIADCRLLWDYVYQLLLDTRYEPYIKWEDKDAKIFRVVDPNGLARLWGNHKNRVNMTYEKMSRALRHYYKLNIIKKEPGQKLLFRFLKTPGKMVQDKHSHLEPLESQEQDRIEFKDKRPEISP
Procedure, shortened: as §1

ELF5 = biological target: T6, ELF5 (Homo sapiens, UniProt Q9UKW6-2 1-255)
T6 sequence: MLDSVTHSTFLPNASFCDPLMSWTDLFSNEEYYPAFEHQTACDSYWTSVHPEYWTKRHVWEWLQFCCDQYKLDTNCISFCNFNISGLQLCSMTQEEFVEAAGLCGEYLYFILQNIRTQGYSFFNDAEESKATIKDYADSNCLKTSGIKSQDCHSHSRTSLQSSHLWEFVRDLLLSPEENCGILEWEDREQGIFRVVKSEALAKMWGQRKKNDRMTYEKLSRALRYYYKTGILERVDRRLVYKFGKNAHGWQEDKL
Procedure, shortened: as §1

ETV3 = biological target: T7, ETV3 (Homo sapiens, UniProt P41162-2 1-143)
T7 sequence: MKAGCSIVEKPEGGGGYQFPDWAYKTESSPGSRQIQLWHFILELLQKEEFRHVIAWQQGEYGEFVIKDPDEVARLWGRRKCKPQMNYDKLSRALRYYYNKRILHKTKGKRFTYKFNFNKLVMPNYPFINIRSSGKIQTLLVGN
Procedure, shortened: as §1

ETV6 = ETV6 (Homo sapiens, UniProt P41212 1-452)
Procedure, shortened: as §1

Sequence of ETV6 (P41212 whole entry): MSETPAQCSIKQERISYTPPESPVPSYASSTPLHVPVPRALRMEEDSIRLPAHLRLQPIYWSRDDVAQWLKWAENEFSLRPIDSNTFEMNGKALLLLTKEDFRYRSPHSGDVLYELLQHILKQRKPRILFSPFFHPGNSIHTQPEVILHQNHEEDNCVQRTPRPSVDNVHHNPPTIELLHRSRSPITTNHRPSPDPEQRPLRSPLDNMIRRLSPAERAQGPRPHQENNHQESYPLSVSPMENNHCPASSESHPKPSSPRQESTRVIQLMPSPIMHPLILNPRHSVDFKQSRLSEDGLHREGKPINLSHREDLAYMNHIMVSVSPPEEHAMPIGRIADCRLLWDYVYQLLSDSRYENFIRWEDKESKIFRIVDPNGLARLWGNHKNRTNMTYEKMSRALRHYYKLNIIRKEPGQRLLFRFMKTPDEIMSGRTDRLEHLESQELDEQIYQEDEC

Sequence | binding signal (ERF) | binding signal (ETV3L) | binding signal (ETS2) | binding signal (SPDEF) | binding signal (ETV7) | binding signal (ELF5) | binding signal (ETV3) | binding signal (ETV6)
GTAATA | 1.12 fold enrichment (6-mer frequency, TF over GST control) | 1.16 fold enrichment (6-mer frequency, TF over GST control) | 1.11 fold enrichment (6-mer frequency, TF over GST control) | 1.16 fold enrichment (6-mer frequency, TF over GST control) | 1.29 fold enrichment (6-mer frequency, TF over GST control) | 1.2 fold enrichment (6-mer frequency, TF over GST control) | 1.06 fold enrichment (6-mer frequency, TF over GST control) | 1.16 fold enrichment (6-mer frequency, TF over GST control)
ATGTTA | 1.21 fold enrichment (6-mer frequency, TF over GST control) | 1.2 fold enrichment (6-mer frequency, TF over GST control) | 1.24 fold enrichment (6-mer frequency, TF over GST control) | 1.26 fold enrichment (6-mer frequency, TF over GST control) | 1.23 fold enrichment (6-mer frequency, TF over GST control) | 1.21 fold enrichment (6-mer frequency, TF over GST control) | 1.23 fold enrichment (6-mer frequency, TF over GST control) | 1.28 fold enrichment (6-mer frequency, TF over GST control)
TCCGAC | 1.57 fold enrichment (6-mer frequency, TF over GST control) | 1.47 fold enrichment (6-mer frequency, TF over GST control) | 1.48 fold enrichment (6-mer frequency, TF over GST control) | 1.43 fold enrichment (6-mer frequency, TF over GST control) | 1.43 fold enrichment (6-mer frequency, TF over GST control) | 1.61 fold enrichment (6-mer frequency, TF over GST control) | 1.43 fold enrichment (6-mer frequency, TF over GST control) | 1.55 fold enrichment (6-mer frequency, TF over GST control)
GTTAAC | 1.12 fold enrichment (6-mer frequency, TF over GST control) | 1.14 fold enrichment (6-mer frequency, TF over GST control) | 1.22 fold enrichment (6-mer frequency, TF over GST control) | 1.23 fold enrichment (6-mer frequency, TF over GST control) | 1.24 fold enrichment (6-mer frequency, TF over GST control) | 1.22 fold enrichment (6-mer frequency, TF over GST control) | 1.27 fold enrichment (6-mer frequency, TF over GST control) | 1.18 fold enrichment (6-mer frequency, TF over GST control)
CTCTTA | 1.45 fold enrichment (6-mer frequency, TF over GST control) | 1.5 fold enrichment (6-mer frequency, TF over GST control) | 1.33 fold enrichment (6-mer frequency, TF over GST control) | 1.24 fold enrichment (6-mer frequency, TF over GST control) | 1.28 fold enrichment (6-mer frequency, TF over GST control) | 1.31 fold enrichment (6-mer frequency, TF over GST control) | 1.38 fold enrichment (6-mer frequency, TF over GST control) | 1.39 fold enrichment (6-mer frequency, TF over GST control)
TTGCCT | 1.18 fold enrichment (6-mer frequency, TF over GST control) | 1.34 fold enrichment (6-mer frequency, TF over GST control) | 1.24 fold enrichment (6-mer frequency, TF over GST control) | 1.18 fold enrichment (6-mer frequency, TF over GST control) | 1.23 fold enrichment (6-mer frequency, TF over GST control) | 1.19 fold enrichment (6-mer frequency, TF over GST control) | 1.14 fold enrichment (6-mer frequency, TF over GST control) | 1.1 fold enrichment (6-mer frequency, TF over GST control)
TACCTT | 1.51 fold enrichment (6-mer frequency, TF over GST control) | 1.34 fold enrichment (6-mer frequency, TF over GST control) | 1.44 fold enrichment (6-mer frequency, TF over GST control) | 1.39 fold enrichment (6-mer frequency, TF over GST control) | 1.37 fold enrichment (6-mer frequency, TF over GST control) | 1.49 fold enrichment (6-mer frequency, TF over GST control) | 1.29 fold enrichment (6-mer frequency, TF over GST control) | 1.5 fold enrichment (6-mer frequency, TF over GST control)
AAACAA | 1.25 fold enrichment (6-mer frequency, TF over GST control) | 1.32 fold enrichment (6-mer frequency, TF over GST control) | 1.32 fold enrichment (6-mer frequency, TF over GST control) | 1.27 fold enrichment (6-mer frequency, TF over GST control) | 1.28 fold enrichment (6-mer frequency, TF over GST control) | 1.28 fold enrichment (6-mer frequency, TF over GST control) | 1.3 fold enrichment (6-mer frequency, TF over GST control) | 1.31 fold enrichment (6-mer frequency, TF over GST control)
TTCTCA | 1.21 fold enrichment (6-mer frequency, TF over GST control) | 1.23 fold enrichment (6-mer frequency, TF over GST control) | 1.21 fold enrichment (6-mer frequency, TF over GST control) | 1.17 fold enrichment (6-mer frequency, TF over GST control) | 1.26 fold enrichment (6-mer frequency, TF over GST control) | 1.23 fold enrichment (6-mer frequency, TF over GST control) | 1.34 fold enrichment (6-mer frequency, TF over GST control) | 1.26 fold enrichment (6-mer frequency, TF over GST control)
GAATGT | 1.04 fold enrichment (6-mer frequency, TF over GST control) | 1.1 fold enrichment (6-mer frequency, TF over GST control) | 1.06 fold enrichment (6-mer frequency, TF over GST control) | 1.16 fold enrichment (6-mer frequency, TF over GST control) | 1.13 fold enrichment (6-mer frequency, TF over GST control) | 1.08 fold enrichment (6-mer frequency, TF over GST control) | 1.12 fold enrichment (6-mer frequency, TF over GST control) | 1.03 fold enrichment (6-mer frequency, TF over GST control)
TTACTA | 1.27 fold enrichment (6-mer frequency, TF over GST control) | 1.32 fold enrichment (6-mer frequency, TF over GST control) | 1.2 fold enrichment (6-mer frequency, TF over GST control) | 1.21 fold enrichment (6-mer frequency, TF over GST control) | 1.36 fold enrichment (6-mer frequency, TF over GST control) | 1.19 fold enrichment (6-mer frequency, TF over GST control) | 1.23 fold enrichment (6-mer frequency, TF over GST control) | 1.2 fold enrichment (6-mer frequency, TF over GST control)
TTAACT | 1.23 fold enrichment (6-mer frequency, TF over GST control) | 1.19 fold enrichment (6-mer frequency, TF over GST control) | 1.25 fold enrichment (6-mer frequency, TF over GST control) | 1.18 fold enrichment (6-mer frequency, TF over GST control) | 1.16 fold enrichment (6-mer frequency, TF over GST control) | 1.17 fold enrichment (6-mer frequency, TF over GST control) | 1.22 fold enrichment (6-mer frequency, TF over GST control) | 1.17 fold enrichment (6-mer frequency, TF over GST control)
AAACAC | 1.34 fold enrichment (6-mer frequency, TF over GST control) | 1.37 fold enrichment (6-mer frequency, TF over GST control) | 1.38 fold enrichment (6-mer frequency, TF over GST control) | 1.31 fold enrichment (6-mer frequency, TF over GST control) | 1.34 fold enrichment (6-mer frequency, TF over GST control) | 1.3 fold enrichment (6-mer frequency, TF over GST control) | 1.33 fold enrichment (6-mer frequency, TF over GST control) | 1.32 fold enrichment (6-mer frequency, TF over GST control)
TATACG | 1.39 fold enrichment (6-mer frequency, TF over GST control) | 1.15 fold enrichment (6-mer frequency, TF over GST control) | 1.37 fold enrichment (6-mer frequency, TF over GST control) | 1.39 fold enrichment (6-mer frequency, TF over GST control) | 1.39 fold enrichment (6-mer frequency, TF over GST control) | 1.35 fold enrichment (6-mer frequency, TF over GST control) | 1.3 fold enrichment (6-mer frequency, TF over GST control) | 1.23 fold enrichment (6-mer frequency, TF over GST control)
ACATGC | 1.37 fold enrichment (6-mer frequency, TF over GST control) | 1.26 fold enrichment (6-mer frequency, TF over GST control) | 1.25 fold enrichment (6-mer frequency, TF over GST control) | 1.24 fold enrichment (6-mer frequency, TF over GST control) | 1.23 fold enrichment (6-mer frequency, TF over GST control) | 1.23 fold enrichment (6-mer frequency, TF over GST control) | 1.22 fold enrichment (6-mer frequency, TF over GST control) | 1.45 fold enrichment (6-mer frequency, TF over GST control)
